# TrxR1 substrate = substrates of rat thioredoxin reductase 1; purified TrxR1 substrate turnover, NADPH consumption readout; AID 588456; O89049; Potency, µM (titrated, usually from 114 µM); 390,000 compounds, 0.01% hits; also: nearly all actives have a fitted effect of over 50% in size
#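 Rat TrxR1, dispensed at 90 nM, was prereduced with 400 uM NADPH (final) for 5 min at ~22 deg C, then incubated with compound 15 min before 400 uM selenite. A first-read NADPH fluorescence drop versus no-compound background flagged substrates.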
# GALK inhibitor = inhibitors of human galactokinase; AID 1868; P51570; Purified GALK, Kinase-Glo residual ATP luminescence; Potency, µM (titrated, usually from 57.5 µM), usual class: inhibitors; 270,000 compounds, 0.007% hits
#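 GALK at 5 nM final was combined with compound, 35 uM ATP and 100 uM galactose in HEPES pH8.0 with MgCl2 and DTT. The reaction ran one hour at room temperature before luminescent ATP detection.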
# Integrin act MD = integrin-mediated muscular dystrophy alleviation activation; alpha7betagal myoblasts, beta-gal FDG fluorescence, 48 h; Potency, µM (titrated, usually from 38.3 µM), usual class: activators; 350,000 compounds, 0.064% hits; also: nearly all actives have a fitted effect of over 60% in size
#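 Alpha7betagal+/- myoblasts (passage 13) were plated 16-24 hr, then exposed to compounds (1:260 dilution of DMSO stock) for 48 hours at 37C. After MPER lysis, β-galactosidase reporter activity was read as FDG fluorescence (ex 480/em 540) after 30 minutes.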
# TrxR1 inh = rat TrxR1 inhibition. O89049. recombinant rTrxR1, NADPH fluorescence consumption, selenite substrate. Potency, µM (series often up to 114 µM), hits mostly inhibitors. 390,000 compounds, 1% hits. AID 588453; also: nearly all actives have a fitted effect of over 65% in size
#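 Rat TrxR1 (90 nM in the dispensed reagent) was pre-reduced with 400 uM NADPH for 5 min at room temperature, then incubated with compound for 15 min. After 400 uM selenite was added, NADPH fluorescence (Ex 340/Em 450 nm) was followed for 8 min.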
# LDHA block = LDHA (human) enzyme inhibition. P00338. purified LDHA, NADH/diaphorase-resazurin fluorescence; active compounds read low. activity change, % (values are at about 110 or 230 µM). 480,000 compounds, 0.15% hits. AID 1347041; in the data active = activity change below about -30%; inconclusive = mostly about -25% to -30%
#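 Resorufin fluorescence (ex540/em590), read at 0 and 20 min after diaphorase/resazurin addition, reports the NADH left after a 5 min room-temperature reaction of 2 nM human LDH5 with 0.06 mM NADH and 0.2 mM pyruvate.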
# PI4K2A block = blocks human PI4K2A kinase activity; AID 1346378; activity change, negative = inhibition, % at 76.9 µM; 420,000 compounds, 0.13% hits; purified PI4K2A, ADP-Glo luminescence, 1 h; active compounds read low; in the data active = activity change below about -50%; inconclusive = mostly about -30% to -49%
# Target sequence (Q9BTU6 whole entry, looked up): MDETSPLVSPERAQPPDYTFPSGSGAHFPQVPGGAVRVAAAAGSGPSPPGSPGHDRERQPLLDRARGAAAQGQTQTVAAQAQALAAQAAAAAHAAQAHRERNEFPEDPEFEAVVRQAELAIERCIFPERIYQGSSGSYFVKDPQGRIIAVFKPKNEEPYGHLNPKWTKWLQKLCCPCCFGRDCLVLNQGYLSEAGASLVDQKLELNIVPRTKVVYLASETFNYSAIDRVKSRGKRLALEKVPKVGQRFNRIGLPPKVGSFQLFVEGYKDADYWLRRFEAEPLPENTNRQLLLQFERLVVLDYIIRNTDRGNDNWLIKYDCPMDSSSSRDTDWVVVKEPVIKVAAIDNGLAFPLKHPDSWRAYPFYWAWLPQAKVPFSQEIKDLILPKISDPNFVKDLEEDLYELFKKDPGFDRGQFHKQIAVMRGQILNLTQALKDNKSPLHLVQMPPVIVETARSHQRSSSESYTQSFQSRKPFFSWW
#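 ADP-Glo luminescence measured ADP generated by PI4K2A enzyme (4 ug/mL before mixing) with 1.2 mM PI substrate (pre-mix) and 300 microM ATP (pre-mix). Tris pH7.5 buffer with MgCl2, Triton X-100; 1 h reaction at ambient temperature.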
# Hits are given with their value; – = inactive; ? = inconclusive; · = no result shown; ! = not confirmed by another sample; [ ] = dose if it differs, or a comment. A selection: hits, their analogues and other compounds. The true share with any hit is near 1.1%. Unless noted, calls follow the shape of the dose curve; as a rule, active = well fitted curve in the direction sought with a large enough effect; inconclusive = small, poorly fitted or top-dose-only effect, or another doubt; inactive = no such curve, though single readings can be large; an effect the other way counts as inactive or inconclusive.
SMILES,TrxR1 substrate,GALK inhibitor,Integrin act MD,TrxR1 inh,LDHA block,PI4K2A block
NCCc1cc(O)c(O)cc1O,–,·,·,56µM,–,?
CN(C/C=C/Cl)C1Cc2ccccc2C1,·,·,·,·,–,·
Cn1c(O)c(C(c2ccccn2)c2c(O)n(C)c(=S)n(C)c2=O)c(=O)n(C)c1=S,–,·,–,–,–,–
Cc1cc(O)c2c(c1)C(=O)C13C(=C2O)C(=O)[C@H]2[C@@H](O)[C@@H]1[C@H]1[C@H](O)[C@@H]3C(=O)C3=C(O)c4c(O)cc(C)cc4C(=O)C312 (some centres not stated),–,·,–,?,–,-75.3
CCOc1ccc(-n2c(/C=C/c3ccccc3)nc3ccccc3c2=O)cc1,–,·,·,–,–,–
COc1ccccc1C=C1C(=O)NC(=S)NC1=O,–,·,–,?,-57,–
O=[N+]([O-])c1ccccc1CCl,–,·,·,44.7µM,–,–
O=C(CN1CC=C(c2ccccc2)CC1)N(C1CCCC1)C1CCS(=O)(=O)C1 (configuration not stated),·,·,·,·,–,·
O=C1NC(=O)N(Cc2ccco2)C(=O)/C1=C\c1cccn1CCOc1ccc(Cl)cc1,–,–,–,22.4µM,–,?
COc1ccc(CC(=O)N2CCN(C)CC2)cc1,–,–,–,–,–,–
Cc1cc(C=C2C(=O)N(C)C(=S)N(C)C2=O)c(C)n1-c1ccncc1,–,–,?,?,–,–
Cn1cccc1/C=C1/C(=O)NC(=O)N(C(C)(C)C)C1=O,–,–,–,–,–,–
CC[C@H](C)/C=C(C)/C=C/C1=CC2=C(Cl)C(=O)[C@](C)(OC(C)=O)C(=O)C2=CO1,–,·,–,50.1µM,–,?
COc1ccc(-c2coc3cc(OCC(=O)N4CCN(C)CC4)ccc3c2=O)cc1,·,·,·,·,–,·
C=C1C(O)(c2ccccc2)C2CC[N+]1(C)CC2 (configuration not stated),–,–,–,–,-38,–
O=C(CI)c1ccc(Cl)cc1,–,·,·,–,–,·
C=CCN1CCc2cccc3c2[C@H]1Cc1ccc(O)c(O)c1-3,–,–,–,20µM,–,–
COc1cc(/C=C2/C(=O)NC(=O)N(c3ccccc3)C2=O)ccc1O,–,·,–,45µM,–,–
NC(N)=Nc1ccc2[nH]c3c(c2c1)C[C@@]1(O)[C@H]2Cc4ccc(O)c5c4[C@@]1(CCN2CC1CC1)[C@H]3O5,–,·,·,26.7µM,–,–
O=C(O)c1cc[c]([Hg][Cl])cc1,–,·,·,0.355µM,-61.4,?
COc1ccc(N2C(=O)NC(=O)C3(Cc4cc(C)ccc4N(C)C3)C2=O)cc1 (configuration not stated),·,·,·,·,–,·
Cc1ccc(CNCCc2ccccc2)s1,·,·,·,·,–,·
COc1ccc(C(=O)O)cc1OC,–,·,–,–,–,–
NCCc1ccc(OCc2ccccc2)cc1,·,·,·,·,–,·
N#CC(C#N)=Cc1cccnc1,–,–,–,14.1µM,–,–
SMILES,TrxR1 substrate,GALK inhibitor,Integrin act MD,TrxR1 inh,LDHA block,PI4K2A block
CCOc1cc(C=C2C(=O)NC(=S)NC2=O)ccc1O,–[2.29 µM],·,–,–,–,–
O=C(CN1CCOCC1)c1cccc2ccccc12,–,–,–,17.8µM,–,–
CCOC(=O)c1c(-n2c(C)cc(C=C3C(=O)NC(=S)NC3=O)c2C)sc2c1CCCC2,–,–,–,22.4µM,–,–
COc1ccc(CC2NCC(O)C2OC(C)=O)cc1 (configuration not stated),–,·,–,25µM,–,–
COc1ccc(N2C(=O)/C(=C/c3cccs3)C(=O)NC2=S)cc1,–,·,–,7.9µM,–,–
CC1c2cccn2-c2ccccc2CN1C(=O)Nc1ccc(F)cc1F (configuration not stated),·,·,·,·,–,·
CN1CCN(c2ccc(NC=C(C#N)C#N)cc2)CC1,·,·,·,·,–,·
COc1ccc(C=C2C(=O)NC(=S)NC2=O)cc1OC,–,·,–,7.1µM,–,–
CCC(CN)c1ccccc1 (configuration not stated),·,·,·,·,–,·
COC(=O)C1=Nc2ccccc2/C1=C\c1c(O)n(-c2ccc(OC)cc2)c(=O)[nH]c1=O,–,–,–,?,-43.4,–

# Assay outcomes as filed in PubChem BioAssay.
